Measurements published in PubChem BioAssay (Tox21).
“And” between values parts separate entries of the source, which are not always exact repeats. Identical values can stand only once. Some structures have more than one record in an assay (separate samples or runs), and their calls can disagree. The source made the active and inactive calls. Where a call stands in place of a potency, no number is given. Unless noted, the call rests on the fitted dose curve; in most records, active means well fitted curve in the direction sought with a large enough effect in the repeat runs; inconclusive means weak or mixed curves; inactive means no such curve, though single readings can be large; an effect the other way counts as inactive or inconclusive.

Legend:
[1] = qHTS assay to identify small molecule antagonists of the glucocorticoid receptor (GR) signaling pathway - cell viability counter screen (AID 720693); further: nearly all actives have a fitted effect of over 55% in size
[2] = qHTS assay for identifying genotoxic compounds that show differential cytotoxicity against isogenic chicken DT40 cell lines with known DNA damage response pathways - wild type cell line (AID 743012); further: nearly all actives have a fitted effect of over 60% in size; further: potency means the concentration at half of the fitted maximal effect
Summary of the method: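 Cells (DT40 wild type, 300/well) are treated with DMSO-dissolved compounds after a ~0.5 h pre-incubation and kept 40 h at 37 C/5% CO2. Viability is then measured by CellTiter-Glo luminescence following 30 min at room temperature.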

[3] = qHTS assay for identifying genotoxic compounds that show differential cytotoxicity against isogenic chicken DT40 cell lines with known DNA damage response pathways - Rev3 mutant cell line (AID 743014); further: nearly all actives have a fitted effect of over 55% in size; further: potency means the concentration at half of the fitted maximal effect
[4] = qHTS assay for identifying genotoxic compounds that show differential cytotoxicity against isogenic chicken DT40 cell lines with known DNA damage response pathways - Rad54/Ku70 mutant cell line (AID 743015); further: nearly all actives have a fitted effect of over 60% in size; further: potency means the concentration at half of the fitted maximal effect
[5] = qHTS assay to identify small molecule antagonists of the androgen receptor (AR) signaling pathway - cell viability counter screen (AID 743033; further: nearly all actives have a fitted effect of over 45% in size)
[6] = biological target: Androgen receptor (Homo sapiens) (UniProt P10275); experiment: qHTS assay to identify small molecule antagonists of the androgen receptor (AR) signaling pathway (AID 743035; active means well fitted inhibition curve with a large enough effect in the signal ratio in the repeat runs, not every such curve was filed as active; inconclusive means weak or mixed curves, or effect the other way; inactive means no such curve, though single readings can be large or run the other way; the % refers to the signal ratio)
Summary of the method: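 Antagonism is scored as loss of R1881-driven beta-lactamase reporter expression in HEK293 cells carrying the reporter under a UAS element, after 16 h co-treatment at 37C and a 2 h room-temperature FRET substrate read.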

[7] = biological target: Androgen receptor (Homo sapiens) (UniProt P10275); experiment: qHTS assay to identify small molecule agonists of the androgen receptor (AR) signaling pathway (AID 743036; active means well fitted activation curve with a large enough effect in the signal ratio in the repeat runs, with a control signal flat, not every such curve was filed as active; inconclusive means weak or mixed curves, or effect the other way; inactive means no such curve, though single readings can be large or run the other way; the % refers to the signal ratio)
Summary of the method: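 Agonist activity was scored by beta-lactamase reporter fluorescence in stably transfected HEK293 cells exposed to compounds for 16 h at 37C and 5% CO2. Substrate loading took 2 h at room temperature.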

[8] = biological target: Androgen receptor (Homo sapiens) (UniProt P10275); experiment: qHTS assay to identify small molecule agonists of the androgen receptor (AR) signaling pathway using the MDA cell line (AID 743040; further: nearly all actives have a fitted effect of over 20% in size)
Summary of the method: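 MDA-kb2 breast carcinoma cells carrying MMTV-luciferase (responsive to AR and GR), plated 5 h then treated 16 h with compounds at 37C, 0% CO2. Read-out was ONE-Glo luminescence after 30 min at room temperature.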

[9] = qHTS assay to identify small molecule antagonists of the androgen receptor (AR) signaling pathway using the MDA cell line - cell viability counter screen (AID 743041; further: nearly all actives have a fitted effect of over 45% in size)
Summary of the method: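 MDA-kb2 AR-luc cells (MMTV-luciferase, AR/GR responsive) treated with compounds plus R1881 agonist for 16 h at 37C. CellTiter-Fluor added at 15.5 h; fluorescence read after 30 min in the same wells.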

[10] = biological target: Androgen receptor (Homo sapiens) (UniProt P10275); experiment: qHTS assay to identify small molecule antagonists of the androgen receptor (AR) signaling pathway using the MDA cell line (AID 743042; further: nearly all actives have a fitted effect of over 55% in size)
Summary of the method: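 MDA-kb2 breast carcinoma cells carrying MMTV-luciferase (AR/GR responsive) were co-treated with compounds and the agonist R1881 for 16 h at 37C. Inhibition read as ONE-Glo luminescence; CellTiter-Fluor fluorescence measured in parallel for cytotoxicity.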

[11] = qHTS assay to identify small molecule antagonists of the thyroid receptor (TR) signaling pathway - cell viability counter screen (AID 743064); further: nearly all actives have a fitted effect of over 50% in size; further: potency means the concentration at half of the fitted maximal effect
Summary of the method: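 Same-well viability check: GH3.TRE-Luc cells stimulated with 1 nM T3 alongside test compound for 23.5 h, followed by CellTiter-Fluor fluorescence.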

[12] = qHTS assay to identify small molecule antagonists of the thyroid receptor (TR) signaling pathway (AID 743065); further: series mostly up to about 70 µM; nearly all actives have a fitted effect of over 55% in size
Summary of the method: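 GH3.TRE-Luc rat pituitary cells (two TREs driving luciferase) were dosed with compound, then stimulated with 1 nM T3 (final) for 23.5 h at 37 C. ONE-Glo luminescence was the read-out, with CellTiter-Fluor fluorescence as the cytotoxicity counter-screen.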

[13] = tested on: thyroid hormone receptor (rat, GH3 cells); experiment: qHTS assay to identify small molecule agonists of the thyroid receptor (TR) signaling pathway (AID 743066; calls by dose curve)
[14] = biological target: Estrogen receptor (Homo sapiens) (UniProt P03372); experiment: qHTS assay to identify small molecule antagonists of the estrogen receptor alpha (ER-alpha) signaling pathway (AID 743069; active means well fitted curve in the direction sought with a large enough effect in the signal ratio in the repeat runs, not every such curve was filed as active; inconclusive means weak or mixed curves, or effect the other way; inactive means no such curve, though single readings can be large or run the other way; the % refers to the signal ratio)
Summary of the method: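 HEK293 ER-alpha-UAS-bla GripTite cells, held overnight in 2% charcoal-stripped FBS, 5,000 cells/well, preincubated 4 h, then compound plus 17beta-estradiol for 18 h at 37C. Beta-lactamase read by LiveBLAzer B/G FRET substrate, 2 h at room temperature.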

[15] = biological target: Estrogen receptor (Homo sapiens) (UniProt P03372); experiment: qHTS assay to identify small molecule agonists of the estrogen receptor alpha (ER-alpha) signaling pathway (AID 743075; calls by dose curve; further: potency means the concentration at half of the fitted maximal effect)
[16] = biological target: Estrogen receptor (Homo sapiens) (UniProt P03372); experiment: qHTS assay to identify small molecule agonists of the estrogen receptor alpha (ER-alpha) signaling pathway using the BG1 cell line (AID 743079); further: nearly all actives have a fitted effect of over 20% in size; further: potency means the concentration at half of the fitted maximal effect
[17] = qHTS assay to identify small molecule antagonists of the estrogen receptor alpha (ER-alpha) signaling pathway using the BG1 cell line (AID 743080; calls by dose curve;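 further: BG1 cells stimulated with 17beta-estradiol alongside compound; series mostly up to about 70 µM; nearly all actives have a fitted effect of over 25% in size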)
Summary of the method: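 BG1-Luc-4E2 cells (endogenous full-length ER-alpha, 4xERE luciferase) hormone-starved 5 days in charcoal-stripped FBS, plated 4,000/well for 24 h, then compound plus 17beta-estradiol for 21.5 h at 37 C; ONE-Glo luminescence read.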

[18] = qHTS assay to identify small molecule antagonists of the estrogen receptor alpha (ER-alpha) signaling pathway using the BG1 cell line - cell viability counter screen (AID 743081);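 further: compound given together with 17beta-estradiol as the ER stimulus; series mostly up to about 70 µM; nearly all actives have a fitted effect of over 45% in size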
Aromatase (Homo sapiens) = Aromatase (Homo sapiens) (UniProt P11511); experiment: qHTS assay to identify aromatase inhibitors (AID 743083)
[19] = qHTS assay to identify small molecule antagonists of the estrogen receptor alpha (ER-alpha) signaling pathway - cell viability counter screen (AID 743074; calls by dose curve;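 further: HEK293 cells carrying ER-alpha-UAS-bla reporter stimulated with 17beta-estradiol; nearly all actives have a fitted effect of over 45% in size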)

Sequence of Estrogen receptor (Homo sapiens) (P03372 whole entry, looked up): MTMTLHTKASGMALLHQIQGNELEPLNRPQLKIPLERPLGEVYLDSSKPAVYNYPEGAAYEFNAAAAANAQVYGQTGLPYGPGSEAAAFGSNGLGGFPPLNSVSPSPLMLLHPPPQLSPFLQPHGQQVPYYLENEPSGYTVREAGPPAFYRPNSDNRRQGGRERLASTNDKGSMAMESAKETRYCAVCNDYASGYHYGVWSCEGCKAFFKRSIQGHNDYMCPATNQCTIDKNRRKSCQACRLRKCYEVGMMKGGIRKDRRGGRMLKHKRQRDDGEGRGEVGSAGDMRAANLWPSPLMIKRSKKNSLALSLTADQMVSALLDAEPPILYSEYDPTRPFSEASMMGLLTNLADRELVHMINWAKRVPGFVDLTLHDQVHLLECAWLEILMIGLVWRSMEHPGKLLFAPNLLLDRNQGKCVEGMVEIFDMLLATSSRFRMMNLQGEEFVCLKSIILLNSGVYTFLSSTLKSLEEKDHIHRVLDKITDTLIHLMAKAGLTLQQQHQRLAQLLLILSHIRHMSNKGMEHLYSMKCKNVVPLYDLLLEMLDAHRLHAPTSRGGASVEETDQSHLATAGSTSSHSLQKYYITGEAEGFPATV
Sequence of Aromatase (Homo sapiens) (P11511 whole entry, looked up): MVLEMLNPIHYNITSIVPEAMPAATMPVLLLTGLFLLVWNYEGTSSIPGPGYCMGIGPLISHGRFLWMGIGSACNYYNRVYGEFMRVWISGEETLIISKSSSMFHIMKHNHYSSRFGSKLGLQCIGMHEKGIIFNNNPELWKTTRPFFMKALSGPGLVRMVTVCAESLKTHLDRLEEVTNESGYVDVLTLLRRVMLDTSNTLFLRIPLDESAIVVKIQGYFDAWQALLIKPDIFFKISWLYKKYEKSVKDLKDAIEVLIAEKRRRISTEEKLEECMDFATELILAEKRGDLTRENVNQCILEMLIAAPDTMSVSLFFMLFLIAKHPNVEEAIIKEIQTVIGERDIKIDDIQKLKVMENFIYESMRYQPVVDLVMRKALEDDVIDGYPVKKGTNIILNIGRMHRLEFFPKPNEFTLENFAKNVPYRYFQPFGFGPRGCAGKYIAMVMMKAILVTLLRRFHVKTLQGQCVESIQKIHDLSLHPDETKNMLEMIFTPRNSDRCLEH
Sequence of Androgen receptor (Homo sapiens) (P10275 whole entry, looked up): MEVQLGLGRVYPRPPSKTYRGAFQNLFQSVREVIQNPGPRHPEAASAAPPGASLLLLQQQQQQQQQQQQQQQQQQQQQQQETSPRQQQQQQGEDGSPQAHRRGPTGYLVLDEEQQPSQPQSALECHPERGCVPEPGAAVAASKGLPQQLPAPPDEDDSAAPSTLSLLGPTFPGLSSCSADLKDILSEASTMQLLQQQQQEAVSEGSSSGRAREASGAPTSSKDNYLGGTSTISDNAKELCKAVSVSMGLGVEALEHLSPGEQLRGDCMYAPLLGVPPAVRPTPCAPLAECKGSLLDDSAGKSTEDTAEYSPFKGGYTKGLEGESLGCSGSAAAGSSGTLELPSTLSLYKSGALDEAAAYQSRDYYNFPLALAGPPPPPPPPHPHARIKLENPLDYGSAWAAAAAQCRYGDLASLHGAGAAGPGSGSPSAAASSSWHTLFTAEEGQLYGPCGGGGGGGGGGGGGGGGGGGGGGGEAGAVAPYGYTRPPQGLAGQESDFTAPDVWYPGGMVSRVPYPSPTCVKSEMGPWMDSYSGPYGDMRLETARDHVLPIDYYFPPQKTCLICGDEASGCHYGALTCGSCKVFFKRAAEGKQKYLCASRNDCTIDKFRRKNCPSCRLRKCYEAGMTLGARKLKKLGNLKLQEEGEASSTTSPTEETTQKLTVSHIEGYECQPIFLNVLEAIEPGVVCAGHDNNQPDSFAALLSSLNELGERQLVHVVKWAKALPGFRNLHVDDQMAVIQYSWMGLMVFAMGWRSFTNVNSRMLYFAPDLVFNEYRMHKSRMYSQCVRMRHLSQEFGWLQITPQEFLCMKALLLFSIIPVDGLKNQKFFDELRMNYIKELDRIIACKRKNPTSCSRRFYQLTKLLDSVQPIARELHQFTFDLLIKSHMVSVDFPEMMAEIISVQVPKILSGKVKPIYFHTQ

Compound: O=C1CCCCC1
- Potency [1]: inactive
- Potency [2]: inactive
- Potency [3]: inactive
- Potency [4]: inactive
- Potency [5]: inactive
- outcome [6]: inactive
- outcome [7]: inactive
- outcome [8]: inactive
- Potency [9]: inactive
- outcome [10]: inactive
- Potency [11]: inactive
- Potency [12]: inactive
- outcome [13]: inactive
- Potency [14]: inactive
- Potency [15]: inactive
- Potency [16]: inactive
- Potency [17]: inactive
- Potency [18]: inactive
- Potency (Aromatase (Homo sapiens)): inactive

Compound: OCC1CCCO1 (stereo not drawn)
- Potency [1]: inactive
- Potency [2]: inactive
- Potency [3]: inactive
- Potency [4]: inactive
- Potency [5]: inactive
- outcome [7]: inactive
- outcome [8]: inactive
- Potency [9]: inactive
- outcome [10]: inactive
- Potency [11]: inactive
- Potency [14]: inactive
- Potency [19]: inactive
- Potency [15]: inactive
- Potency [16]: inactive
- Potency [17]: inactive
- Potency [18]: inactive
- Potency (Aromatase (Homo sapiens)): inactive

Compound: Oc1ccc2ccccc2c1
- Potency [1]: inactive
- Potency [2]: inactive
- Potency [3]: inactive
- Potency [4]: inactive
- Potency [5]: inactive
- outcome [7]: inactive
- outcome [8]: inactive
- Potency [9]: inactive
- outcome [10]: inactive
- Potency [11]: inactive
- Potency [19]: inactive
- Potency [18]: inactive
- Potency (Aromatase (Homo sapiens)): inactive

Compound: O=[N+]([O-])C(CO)(CO)CO
- Potency [1]: inactive
- Potency [2]: inactive and 68.6 µM (active)
- Potency [3]: inactive
- Potency [4]: inactive and 68.6 µM (active)
- Potency [5]: inactive
- Potency [9]: inactive
- Potency [11]: inactive
- Potency [12]: inactive
- outcome [13]: inactive
- Potency [14]: inactive
- Potency [19]: inactive
- Potency [15]: inactive
- Potency [16]: inactive
- Potency [17]: inactive
- Potency [18]: inactive
- Potency (Aromatase (Homo sapiens)): inactive

Compound: c1ccc2ccccc2c1
- Potency [1]: inactive
- Potency [2]: inactive
- Potency [3]: inactive
- Potency [4]: inactive
- Potency [5]: inactive
- Potency [9]: inactive
- Potency [11]: inactive
- Potency [12]: inactive
- outcome [13]: inactive
- Potency [14]: inactive
- Potency [19]: inactive
- Potency [15]: inactive
- Potency [16]: inactive
- Potency [17]: inactive
- Potency [18]: inactive
- Potency (Aromatase (Homo sapiens)): inactive

Compound: COC(=O)c1ccccc1O
- Potency [1]: inactive
- Potency [2]: inactive
- Potency [3]: inactive
- Potency [4]: inactive
- Potency [5]: inactive
- Potency [9]: inactive
- Potency [11]: inactive
- Potency [12]: inactive
- outcome [13]: inactive
- Potency [14]: inactive
- Potency [19]: inactive
- Potency [15]: inactive
- Potency [16]: 23.7 µM (active) and inactive
- Potency [17]: inactive
- Potency [18]: inactive
- Potency (Aromatase (Homo sapiens)): inactive

Compound: Nc1cc(-c2ccncc2)c[nH]c1=O
- Potency [1]: inactive
- Potency [2]: inactive
- Potency [3]: inactive
- Potency [4]: inactive
- Potency [5]: inactive
- outcome [6]: inactive
- outcome [7]: inactive
- outcome [8]: inactive
- Potency [9]: inactive
- outcome [10]: inactive
- Potency [11]: inactive
- Potency [12]: inactive
- outcome [13]: inactive
- Potency [14]: inactive
- Potency [19]: inactive
- Potency [15]: inactive
- Potency [16]: inactive
- Potency [17]: inactive
- Potency [18]: inactive
- Potency (Aromatase (Homo sapiens)): inactive

Compound: Oc1ccc(OCc2ccccc2)cc1
- Potency [1]: inactive
- Potency [2]: 2.54 µM (active) and 8.45 µM (active)
- Potency [3]: 2.85 µM (active) and 5.33 µM (active)
- Potency [4]: 4.52 µM (active) and 11.9 µM (active)
- Potency [5]: inactive
- outcome [7]: inactive
- outcome [8]: inactive
- Potency [9]: inactive
- outcome [10]: inactive
- Potency [11]: 9.02 µM (active)
- Potency [14]: inactive
- Potency [19]: inactive
- Potency [15]: 11.4 µM [activator] (active) and 53.8 µM [inconclusive] (active)
- Potency [16]: 8.04 µM (active) and 9.48 µM (active)
- Potency [18]: inactive
- Potency (Aromatase (Homo sapiens)): inactive
